A selection: hits, their analogues and other compounds. The true share with any hit is near 5.6%.
RORg inh: ROR gamma (mouse) transcription inhibition; P51450; Drosophila S2 Gal4-RORgamma UAS-luciferase reporter, 20 h; Potency, µM (highest dose often 53.6 µM), actives largely listed as inhibitors; 310,000 tested, 5.4% active; further: nearly all actives have a fitted effect of over 60% in size
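Luciferase reporter read in Schneider cells carrying Gal4-RORγ (mouse) and UAS-Photinus luciferase; cells given compound 1 h before 700 uM copper sulfate induction, then incubated 20 h at ambient temperature.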
Gal4-VP16 FLuc: inhibits Gal4-VP16 luciferase reporter, ROR gamma counter-screen | Drosophila S2 Gal4-VP16 UAS-luciferase, luminescence, 20 h | 310,000 tested, 3.5% active | Potency, µM (top dose mostly 53.6 µM), actives largely listed as inhibitors | AID 2546;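 further: Gal4-VP16 expression switched on by copper sulfate through the metallothionein promoter; nearly all actives have a fitted effect of over 50% in size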
Six1-Eya2 inh: Six1/Eya2 interaction inhibition; Q15475+O00167; AlphaScreen GST-Six1/His-Eya2 binding, biochemical; hits give low values; activity change, % (concentration not given with the values); 360,000 tested, 0.56% active; in the data active means activity change below about -65%; inconclusive means mostly about -30% to -63%
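Homogeneous AlphaScreen proximity assay pairing GST-Six1 with His-tagged Eya2 (added as 5X mix: 250 nM and 500 nM) in 50 mM Tris pH 8.0, 300 mM NaCl, 1 mM TCEP. Glutathione donor and nickel acceptor beads; 1 h, 37 °C, dark.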
CtBP-E1A inh: blocks the CtBP interaction with E1A; 340,000 tested, 0.49% active; AlphaScreen GST-E1A/His-CtBP binding, 1536-well; hits give low values; activity change, % (test concentration not listed); AID 651724; in the data active means activity change below about -65%; inconclusive means mostly about -30% to -63%
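GST-E1A and His-tagged CtBP (125 nM each as 5X stock) were preincubated with pin-transferred compound for 2 h at 37 °C in the dark, then glutathione donor and nickel acceptor beads were added for 1 h before AlphaScreen reading.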
PKM2 act: PKM2 (human) enzyme activation | P14618 | purified PKM2, Kinase-Glo ATP luminescence, activation; response scale: 0% is enzyme alone, no compound | Potency, µM (series often up to 57.5 µM), actives largely listed as activators | 260,000 tested, 0.34% active; further: nearly all actives have a fitted effect of over 55% in size
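Purified hPK-M2 (>95% pure) converted ADP (0.1 mM final) to ATP with 0.5 mM PEP in 50 mM imidazole pH7.2, KCl, MgCl2, Tween 20, BSA; 1 h at room temperature. ATP detected by Kinase-Glo luminescence.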
HeLa tox: reduces HeLa cell viability in PKM2 activator counter-screen. shares compounds with PKM2 act. HeLa viability, CellTiter-Glo ATP luminescence, 24 h. activity change, negative = cytotoxicity, % at 57.5 µM. 230 tested, under 10 active. AID 1898
Numbers stand for hits; 0 = inactive; ? = inconclusive; - = no result shown; ! = repeats disagree; [ ] = remark or other dose. Unless noted, the call rests on the fitted dose curve; in most records, active means well fitted curve in the direction sought with a large enough effect; inconclusive means small, poorly fitted or top-dose-only effect, or another doubt; inactive means no such curve, though single readings can be large; an effect the other way counts as inactive or inconclusive.

SMILES	RORg inh	Gal4-VP16 FLuc	Six1-Eya2 inh	CtBP-E1A inh	PKM2 act	others
CCC1CN2CCC1CC2C(Oc1cc2ccccc2c2ccccc12)c1ccnc2ccc(O)cc12 (configuration not stated)	0[10 µM]	0[10 µM]	-	-	-
C[C@H]1CC[C@@]2(NC1)O[C@@H]1C[C@H]3[C@@H]4CC[C@@H]5C[C@@H](O)CC[C@@]5(C)[C@@H]4CC[C@]3(C)[C@@H]1[C@@H]2C	0	0	-	-	-
C=C(C)C1Cc2c(ccc3c2OC2COc4cc(OC)c(OC)cc4C2C3=O)O1 (configuration not stated)	0.0355µM	?	-	-	-
O=c1[nH]c(O)c(N=Nc2cc([N+](=O)[O-])ccc2O)c(=O)[nH]1	0	0	-78.1	?	0
c1ccc2c(c1)OCC(C1=NCCN1)O2 (configuration not stated)	15.8µM!	0	0	0	0
COC(=O)COc1ccc(C[C@@H](C)NC[C@H](O)c2cccc(Cl)c2)cc1	0	0	-	-	-
Nc1c(C(=O)NCC2CCCO2)c2nc3ccccc3nc2n1Cc1ccco1 (configuration not stated)	0	?	0	0	17.8µM	HeLa tox=0
